For the assay, the system named is Leishmania donovani. The experiment in a line: Leishmania intramacrophage assay. The assay is classed as functional, organism-based. Further details: scale not given: in the data most compounds retested in dose-response had high values.

These results are taken from ChEMBL document CHEMBL3988442, “University of Dundee, Small-Polar-MMV Screening Library” (2021).

Hit rate of the full screen: of about 69,000 compounds, about 1,000 (1.4%) showed an effect of 50% or more. This is one part of a sample in which strong results are shown more often than they occur.

Consider `C=C(C)CN1CCC(C(=O)c2cc(F)ccc2F)CC1`, for which the “Percent Effect” value (30 µM) worked out at 41.7%.
Turning to `Cc1cccc2c1nc(CCO)n2-c1ccc(C(=O)N2CCOCC2)o1`, the “Percent Effect” value (30.3 µM, […]) is 26.23%.
In the case of `CC(=O)N1N=C(COc2ccc(C)cc2)OC1c1ccc(N(C)C)cc1` (stereo not given), the “Percent Effect” value (30.3 µM, […]) was determined as 54.92%.
Consider `COc1ccc(C2OC(COc3ccc(C)cc3)=NN2C(C)=O)cc1` (stereo not given), for which the “Percent Effect” value (30.3 µM, […]) is on record as 8.051%.
For `COCCNc1nc(N2CCOCC2)nc2nccnc12`, the “Percent Effect” value (30.3 µM, […]) was found to be 21.04%.
For `CC(C)=CCN1CCN(C(=O)C2CC2)CC1`, where the note is “30.3 µM, […]”, the “Percent Effect” value was -4.864%.
For the compound `COc1ccccc1CC(NC(=O)N1CCC[C@@H]1CO)C(C)C` (stereo not given in full), the “Percent Effect” value (30.3 µM, […]) was 9.914%.
Turning to `CS(=O)(=O)CCNC(=O)Nc1sc2ccccc2c1Cl`, the “Percent Effect” value (30.3 µM, […]) was -48.56%.
Take `CN(C)C(=O)CCNC(=O)Nc1sc2ccccc2c1Cl`: the “Percent Effect” value (30.3 µM, […]) was -8.505%.
On the same count and under the same terms, the figure for `CN(C)CC(C)(O)CNC(=O)Nc1sc2ccccc2c1Cl` (stereo not given) is 53.76%; for `CN(CC(=O)NC(Cc1ccsc1)c1cccnc1)Cc1cccnc1.Cl` (stereo not given) it is 2.46%.
For `O=c1[nH]c2c(c(=O)n1C1CCCCC1)CCC2Nc1ccccc1Cl` (stereo not given), where the note is “30 µM, 30.03 µM”, the “Percent Effect” value is reported as 19.4%.
Regarding `CC(CNC(=O)c1cccc(-n2cccn2)n1)Cn1ccnc1` (stereo not given), the “Percent Effect” value (30.3 µM, […]) came out at 11.75%.
As for `COCC(=O)NC[C@H]1CC[C@H](c2ccnc3ncnn32)CC1`, the “Percent Effect” value (30.3 µM, […]) is 23.66%.
As for `O=C(NC[C@H]1CC[C@H](c2ccnc3ncnn32)CC1)c1ccccn1`, the “Percent Effect” value (30.3 µM, […]) is listed as 56.14%.
Consider `O=C(NC[C@H]1CC[C@H](c2ccnc3ncnn32)CC1)C1CC1`, for which, under “30.3 µM, […]”, the “Percent Effect” value was found to be 16.97%.
With `COc1ccc(OCc2noc(CN(C)C3CCS(=O)(=O)C3)n2)cc1` (stereo not given), the “Percent Effect” value (30.3 µM, […]) worked out at 17.47%.
For `O=C(CC1=CCCCC1)Nc1ccc(CN2C(=O)CCC2=O)cc1`, the “Percent Effect” value (30.3 µM, […]) is recorded as -19.22%.
`C[C@@H]1CN(C2CCN(c3ccccc3F)CC2)CC[C@]1(C)O`: under “30.3 µM, […]”, the “Percent Effect” value is given as 62.06%.
Take `C[C@@H]1CN(C2CCN(c3ccccc3F)CC2)C[C@]1(C)O`: for the setting “30.3 µM, […]”, the “Percent Effect” value was found to be 31.62%.
Same read-out and setting: the same measure for `CC(=O)N[C@@H]1CN(C2CCN(c3ccccc3F)CC2)C[C@H]1C(C)C`: -2.556%.
As for `CCC(O)CN1CCN(C(=O)c2cccn2Cc2ccccc2)CC1` (stereo not given), the “Percent Effect” value (30 µM, 30.03 µM) came out at 13.25%.
With `Cn1cc(C(=O)N[C@H]2CN(Cc3nccs3)[C@@H]3CCCO[C@H]23)cn1.O=C(O)C(F)(F)F`, the “Percent Effect” value (30.3 µM, […]) was found to be 15.38%.
Turning to `CC(NCc1ccncc1)c1cc2c(cc1Br)OCCO2` (stereo not given), the “Percent Effect” value (30.3 µM, […]) was 16.23%.
As for `CC(NCc1ccccn1)c1cc2c(cc1Br)OCCO2` (stereo not given), the “Percent Effect” value (30.3 µM, […]) is 16.93%.
Consider `CC(NCc1cccc2c1OCCO2)c1cc2c(cc1Br)OCCO2` (stereo not given), for which, for the setting “30.3 µM, […]”, the “Percent Effect” value is recorded as 73.82%.
With `O=C(NCCNc1ncccn1)N1CCN(c2nccs2)CC1`, the “Percent Effect” value (30.3 µM, […]) is reported as 13.95%.
In the case of `CS(=O)(=O)Cc1cc(F)ccc1NCc1nnsc1Cl`, for the setting “30.3 µM, […]”, the “Percent Effect” value is reported as -4.772%.
For the compound `Cn1ccnc1CN1CCC2(COCCN(Cc3ccsc3)C2)C1` (stereo not given), the “Percent Effect” value (30 µM, 30.03 µM) is listed as 46.66%.
Take `Cn1ccnc1CN1CCC2(CC1)COCCN(S(C)(=O)=O)C2.O=C(O)C(F)(F)F`: for the setting “30.3 µM, […]”, the “Percent Effect” value came out at 39.8%.
With `Cn1ccnc1CN1CCC2(CC1)COCCN(c1ncccn1)C2`, the “Percent Effect” value (30.3 µM, […]) stood at 59.31%.
As for `NCC(=O)N1CCC2(CC1)CN(C(=O)Cc1ccc(Cl)cc1)CCO2`, the “Percent Effect” value (30.3 µM, […]) is given as -4.476%.
Consider `Cc1nccn1C1CCCN(C(=O)c2cccc(Cn3ccnc3)c2)C1` (stereo not given), for which the “Percent Effect” value (30 µM) is given as 43.46%.
For `CCN(CCO)C[C@@H]1CN(C(=O)c2sc3ccccc3c2C)C[C@@H]1CO`, where the note is “30.3 µM, […]”, the “Percent Effect” value was -0.1561%.
As for `COc1ccc(-c2nc(CC(=O)N(C)CCC#N)cs2)cc1OC`, the “Percent Effect” value (30.3 µM, […]) is 0.3942%.
As to `CN(CC1CC1)C(=O)Cc1csc(-c2ncccn2)n1`, the “Percent Effect” value (30.3 µM, […]) came to 39.01%.
On to `CN(CCC#N)C(=O)Cc1csc(-c2ncccn2)n1`, for which the “Percent Effect” value (30.3 µM, […]) is recorded as 54.73%.
Regarding `COCC1CCCCN1C(=O)c1cc(-c2cccc(OC)c2)n[nH]1` (stereo not given), the “Percent Effect” value (30.3 µM, […]) is -0.5575%.
On to `COCC(=O)NCCc1nc(N(C)C)ncc1-c1ccncc1`, for which, where the note is “30.3 µM, […]”, the “Percent Effect” value came out at 29.7%.
Turning to `Cn1cc(CN2CC[C@@H]3[C@@H]2CCN3C(=O)c2cccc(F)c2)cn1.O=C(O)C(F)(F)F`, the “Percent Effect” value (30.3 µM, […]) is given as 56.05%.
On to `Cn1cc(C(=O)N2CC[C@@H]3[C@@H]2CCN3Cc2ccccc2)cn1.O=C(O)C(F)(F)F`, for which the “Percent Effect” value (30.3 µM, […]) was 4.091%.
Regarding `Cn1cc(C(=O)N2CC[C@@H]3[C@@H]2CCN3Cc2cccc(F)c2)cn1.O=C(O)C(F)(F)F`, the “Percent Effect” value (30 µM, 30.03 µM) amounted to 2.666%.
Take `Cc1oncc1C(=O)N1CC[C@H]2CO[C@H](CN3CCCC3)[C@H]2C1`: the “Percent Effect” value (30.3 µM, […]) was 5.899%.
Consider `COc1c(CNC2CCc3c(Cl)cccc32)c(C)nn1C.Cl` (stereo not given), for which the “Percent Effect” value (30 µM, 30.03 µM) turned out to be 56.04%.
On to `COc1c(CNC2CCCOc3ccc(F)cc32)c(C)nn1C.Cl` (stereo not given), for which the “Percent Effect” value (30.3 µM, […]) was determined as 19.28%.
As to `COc1c(CNC2CCOc3c(Cl)cccc32)c(C)nn1C.Cl` (stereo not given), the “Percent Effect” value (30.3 µM, […]) was found to be 30.91%.
`COc1c(CNC2CCc3c(F)cccc32)c(C)nn1C.Cl` (stereo not given): the “Percent Effect” value (30 µM) is reported as 34.02%.
On to `COc1c(CNC2CCc3cc(F)ccc32)c(C)nn1C.Cl` (stereo not given), for which the “Percent Effect” value (30 µM, 30.03 µM) was determined as 46.26%.
On the same count and under the same terms, the figure for `COc1c(CNC2CCSc3ccc(F)cc32)c(C)nn1C.Cl` (stereo not given) is 60.68%.
For the compound `COc1ccc(F)c(CNC2CCCc3nc(N(C)C)ncc32)c1` (stereo not given), the “Percent Effect” value (30.3 µM, […]) worked out at 34.48%.
Regarding `O=C(c1ccc(Cl)cc1)N1CC2(CCNC2)OCc2ccccc21` (stereo not given), where the note is “30.3 µM, […]”, the “Percent Effect” value amounted to 67.31%.
Still for that read-out and setting: the figure for `O=C(C1CCCC1)N1CC2(CCNC2)OCc2ccccc21` (stereo not given) is 12.94%; for `O=C(c1ccccc1)N1CC2(CCNC2)OCc2ccccc21` (stereo not given) it is 23.45%; for `Cc1noc(CSc2ccc(C(F)(F)F)cn2)n1` it is 27.73%.
As for `CCCc1nc(C)c(C(=O)NCCn2ccnc2)s1`, where the note is “30.3 µM, […]”, the “Percent Effect” value is given as -7.791%.
Consider `Cl.Clc1cccc(N[C@H]2CCCN[C@H]2Cc2ccccc2)c1`, for which the “Percent Effect” value (30.3 µM, […]) amounted to 98.49%.
Take `O=C(NCCc1cccc(Cl)c1)C1CCOCC1`: the “Percent Effect” value (30.3 µM, […]) is -10.81%.
As to `O=C1NCCCc2[nH]c(Cc3cccc(Cl)c3)nc21`, the “Percent Effect” value (30.3 µM, […]) came to 16.75%.
In the case of `CCOc1ccc(Cl)cc1C1CCCN1.Cl` (stereo not given), the “Percent Effect” value (30 µM, 30.03 µM) is 7.031%.
On the same count and under the same terms, the figure for `O=C(Cc1cccc(Cl)c1)N[C@@H]1CCNC[C@H]1O` is -4.847%.
On to `Cl.Cl.Clc1cccc(C[C@@H]2NCCC[C@@H]2Nc2ccccc2)c1`, for which, under “30.3 µM, […]”, the “Percent Effect” value worked out at 98.87%.
`Cl.Cl.Clc1cccc(C[C@@H]2NCCC[C@@H]2Nc2cccc(Cl)c2)c1`: under “30.3 µM, […]”, the “Percent Effect” value is given as 98%.
For the compound `O=C(C[S+]([O-])Cc1cccc(Cl)c1)NC1CCCC1` (stereo not given), the “Percent Effect” value (30.3 µM, […]) came to 13.89%.
With `Cl.O=C(OCC1CCCN1)c1cccc(NC(=O)c2ccco2)c1` (stereo not given), the “Percent Effect” value (30.3 µM, […]) is 19.64%.
With `CCn1cc2c(n1)C(COC)CN(Cc1ccccn1)C2` (stereo not given), the “Percent Effect” value (30 µM, 30.03 µM) was -30.8%.
